These results are taken from PubChem BioAssay AID1851 (National Center for Advancing Translational Sciences (NCATS), 2009).

Molecules are shown by their SMILES. The whole screen tested about 16,000 compounds, of which about 2,600 (16%) were called active. Inconclusive results (about 20%) are left out. The list is a sample of the results. A number with no mark means an inactive call. Calls follow the shape of the dose curve; as a rule, active = well fitted curve in the direction sought with a large enough effect; inconclusive = small, poorly fitted or top-dose-only effect, or effect the other way; inactive = no such curve, though single readings can be large or run the other way.
% is scaled to controls: 0 for no effect and ±100 for the full control effect.

Chain of Cytochrome P450 2D6 (Homo sapiens) (P10635 whole entry, looked up): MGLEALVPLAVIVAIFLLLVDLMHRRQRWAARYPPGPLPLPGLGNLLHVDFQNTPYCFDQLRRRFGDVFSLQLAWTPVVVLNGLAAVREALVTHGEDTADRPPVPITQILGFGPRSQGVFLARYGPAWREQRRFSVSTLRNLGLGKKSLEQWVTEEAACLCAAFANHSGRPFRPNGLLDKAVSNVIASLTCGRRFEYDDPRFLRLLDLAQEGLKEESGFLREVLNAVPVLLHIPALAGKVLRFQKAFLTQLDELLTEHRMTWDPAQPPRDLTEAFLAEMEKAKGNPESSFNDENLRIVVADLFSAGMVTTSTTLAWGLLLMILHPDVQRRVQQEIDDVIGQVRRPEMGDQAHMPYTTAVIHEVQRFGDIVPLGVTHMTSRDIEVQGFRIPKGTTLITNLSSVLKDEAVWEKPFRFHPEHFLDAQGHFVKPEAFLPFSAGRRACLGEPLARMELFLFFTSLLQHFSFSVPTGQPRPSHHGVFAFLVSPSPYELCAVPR

The assay concerns the target Cytochrome P450 2D6 (Homo sapiens) (UniProt P10635). Kind of assay: Cytochrome panel assay with activity outcomes. Particulars: recombinant CYP, pro-luciferin dealkylation, luminescence, p450-cyp2d6; series mostly up to 57.1 µM; activity, negative = inhibition: at the top concentration.
For the compound `O=C(Nc1ccccc1)[C@@]12C[C@@H]1/C(=N/O)c1ccccc1O2`, the “activity, negative = inhibition” value is -2.77%. Usually AC50 stands for the concentration giving half of the maximal activity seen. As to `COC(=O)N1CCC2(CC1)CCN(c1ccccc1)CC2`, the “activity, negative = inhibition” value is -15.3%. Consider `COc1ccc(NC(=O)CSc2nnc(Cc3cccn3C)n2CCc2ccccc2)c(OC)c1`, for which the half-maximal activity concentration (AC50) was 3.98 µM (active). Consider `O=C(Nc1ccc(OC(=O)c2cccnc2)cc1)c1cccnc1`, for which the “activity, negative = inhibition” value was -9.94%. Take `COc1ccccc1CN1CCCC2(CCN(C(C)=O)CC2)C1`: the AC50 was 3.16 µM (active).

For the compound `Cc1cnn(-c2ccc3nnc(-c4ccc(Cl)cc4)n3n2)c1`, the “activity, negative = inhibition” value is -4.72%.

Consider `O=C(NCc1ccccc1)c1sc(=S)n2c1[nH]c(=O)c1ccccc12`, for which the “activity, negative = inhibition” value was -20.8%. As to `Fc1cccc(F)c1C(Nc1nncs1)Nc1nncs1`, the activity, negative = inhibition was 19.1% [at 11.4 µM].

For the compound `CN1[C@@H](CC(=O)c2ccccc2)CCC[C@@H]1C[C@@H](O)c1ccccc1`, the AC50 was 0.251 µM (active). Regarding `CCc1cc2cc(C)c(C)cc2nc1SCC(=O)NNC(=O)c1ccco1`, the “activity, negative = inhibition” value is 15.9%. As to `COc1ccccc1CNCC(O)(c1ccc(Cl)cc1)c1ccc(Cl)cc1`, the AC50 is 0.316 µM (active).

For the compound `Cc1c(C(=O)NN2CCN(C)CC2)cccc1[N+](=O)[O-]`, the “activity, negative = inhibition” value is 21%. `COc1ccc(/C=C(\C#N)C(N)=O)c(OC)c1`: the “activity, negative = inhibition” value is -4.62% [at 11.4 µM]. Turning to `CC(C)(N)C(=O)N[C@@H]1C(=O)N2[C@@H]1SC(C)(C)[C@H]2C(=O)O`, the “activity, negative = inhibition” value was 5.23% [at 11.4 µM]. Consider `COc1ccc(/C(C)=N/NC(=O)c2ccc(CSc3cccc4cccnc34)cc2)cc1OC`, for which the “activity, negative = inhibition” value is -9.22%. Regarding `COCC(=O)N1CCC2(CCCN(c3ccncc3)C2)CC1`, the “activity, negative = inhibition” value is -15.3%. On the same count and under the same terms, to `Cc1cnc(CNc2cc(-c3ccccc3C)ncn2)cn1` belongs -0.691%; to `COc1ccc(NC(=O)C2(c3ccc(NC(=O)c4ccc(OC(C)=O)cc4)cc3)CCCC2)cc1`, -0.389%; to `O=C(/C(=C/c1ccc(Cl)cc1)c1nc2ccccc2[nH]1)c1ccccc1`, -29%. Regarding `CCOC(=O)C1=C(c2ccccc2)N=c2s/c(=C\c3ccc(O)cc3)c(=O)n2C1c1cccs1` (stereo not given), the “activity, negative = inhibition” value was -6.93%.

For the compound `CSc1nc(Sc2cccc(Cl)c2)c2ccccc2n1`, the “activity, negative = inhibition” value was -0.0132%. `O=C1CCCC=C1[C@@H](O)COCc1ccccc1`: the “activity, negative = inhibition” value is -20.2% [at 11.4 µM].

For the compound `CCOC(=O)C(=CNc1ncccc1C)C(=O)OCC`, the AC50 is 8.91 µM (active).

With `CNC(=S)Nc1ccc2nc(C)c(C)nc2c1`, the “activity, negative = inhibition” value is -6.39%.

On to `CCc1ccc(N2C(=O)c3ccc4c5c(ccc(c35)C2=O)CC4)cc1`, for which the “activity, negative = inhibition” value is -7.44%.

Regarding `CCCc1nnc(NC(=O)Cn2cnc3ccccc3c2=O)s1`, the “activity, negative = inhibition” value was 11.7%.

Consider `O=C(c1cnccn1)N1CCC2(CC1)CCN(c1ccccc1)CC2`, for which the “activity, negative = inhibition” value was -5.31%.

For the compound `CCn1cc(C(=O)NCC(=O)OC)c2cc(OC)c(OC)cc2c1=O`, the “activity, negative = inhibition” value is 0.174%. For the compound `O=C1c2ccccc2-c2n[nH]c3cccc1c23`, the concentration at half-maximal activity (AC50) is 0.398 µM (active). As to `O=c1nc2ccccc2c2n1CC(CN1CCN(c3cccc(Cl)c3)CC1)N2` (stereo not given), the “activity, negative = inhibition” value was -35.5%. For the compound `Cc1ccc2[nH]c3c(N4CCc5ccccc5C4)ncnc3c2c1`, the AC50 was 0.708 µM (active).

Turning to `O=C(CSc1nnc2c(n1)[nH]c1ccc(F)cc12)OCc1ccccc1`, the AC50 result was “inactive”.

In the case of `Cc1cc(C)n(CC(O)COc2ccccc2)n1` (stereo not given), the “activity, negative = inhibition” value is -20.6%.

For `CC(C)c1ccc(-c2nnn(CCC(=O)O)n2)cc1`, the “activity, negative = inhibition” value is 6.28%. With `CC1(C)C(=O)C(c2ccccc2)=C2CN3C(=O)N(CCc4ccccc4)C(=O)C3(Cc3ccc(C(F)(F)F)cc3)C=C21` (stereo not given), the “activity, negative = inhibition” value is 9.81%. As for `COc1cc(N)c(Cl)cc1C(=O)CCC1CCN(CCNS(C)(=O)=O)CC1`, the half-maximal activity concentration (AC50) was 12.6 µM (active). As for `COCCn1c(=O)c(-c2cn(C)c3ccccc23)nc2cnc(OCc3ccccc3)nc21`, the “activity, negative = inhibition” value is -5.75%. The same measure, in the same setting: to `OC[C@H]1NC[C@H](O)[C@@H](O)[C@H]1O` belongs 1.77%. In the case of `Cc1ccc2c(C)nc(Nc3nc(CSc4nc5ccccc5[nH]4)cc(=O)[nH]3)nc2c1`, the AC50 was 3.55 µM (active). Take `COc1ccc2[nH]cc(CCNc3ccnc(-c4cccc(NS(C)(=O)=O)c4)n3)c2c1`: the AC50 was 20 µM (active).
